Measurements as given in PubChem BioAssay AID1159580 (chemical genetic matrix, 2015).
Values joined by “and” are separate entries in the source; they are usually repeats but may differ in a detail not shown here. Equal values may be shown once. About 2,000 (36%) of roughly 5,500 compounds were called active. Not shown: some 18% with an inconclusive outcome. This is one part of the list. Unmarked numbers belong to inactive results. Rule as the data show it: active = normalized growth mostly below about 0.91 (no sharp cut-off); inconclusive = no clear call, values can overlap the other calls; inactive = mostly above about 0.92.

Test: chemical genetic growth profiling, strain panel (AID 1159580);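 also: tested at 20 µM; growth read once vehicle control cultures reached saturation at 30 °C; 1 = growth at the plate median or of vehicle wells; lower values mean less growth of the strain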
Conditions: S. cerevisiae deletion strains, growth OD

With CN(C)CCCN1c2ccccc2Sc2ccc(Cl)cc21 the normalized growth (locus YKL068W, hits give low values) was 1.01, the normalized growth (locus YKL085W, strain MDH1 (second series), hits give low values) was 0.975 and the normalized growth (locus YKL085W, strain MDH1, hits give low values) was 0.975. For the same compound, the normalized growth (locus YKL160W, strain elf1, hits give low values) was 0.229 (active), the normalized growth (locus YKL190W, strain CNB1, hits give low values) was 0.949 and the normalized growth (locus YKR001C, strain vps1, hits give low values) was 0.919. The normalized growth (locus YKR026C, strain gcn3, hits give low values) was 0.151 (active), the normalized growth (locus YKR091W, strain srl3, hits give low values) was 0.0828 (active) and the normalized growth (locus YLL001W, strain dnm1, hits give low values) was 0.11 (active). The normalized growth (locus YLL026W, hits give low values) was 0.0697 (active), the normalized growth (locus YLL041C, strain sdh2, hits give low values) was 0.0922 (active) and the normalized growth (locus YLR027C, strain aat2, hits give low values) was 0.0702 (active). The normalized growth (locus YLR039C, strain RIC1, hits give low values) was 1.67 [resistant] (active), the normalized growth (locus YLR058C, strain SHM2, hits give low values) was 0.986 and the normalized growth (locus YLR102C, strain apc9, hits give low values) was 1. For the same compound, the normalized growth (locus YLR113W, strain HOG1, hits give low values) was 0.982, the normalized growth (locus YLR221C, strain rsa3, hits give low values) was 0.11 (active) and the normalized growth (locus YLR258W, strain gsy2, hits give low values) was 0.0787 (active). For the same compound, the normalized growth (locus YLR262C, strain YPT6 (second series), hits give low values) was 0.165 (active), the normalized growth (locus YLR262C, strain YPT6, hits give low values) was 1.54 [resistant] (active) and the normalized growth (locus YLR268W, strain sec22, hits give low values) was 1.01. The normalized growth (locus YLR320W, strain mms22, hits give low values) was 0.181 (active), the normalized growth (locus YLR330W, strain CHS5, hits give low values) was 1 and the normalized growth (locus YLR342W, strain FKS1 (second series), hits give low values) was 0.746 (active). The normalized growth (locus YLR342W, strain FKS1, hits give low values) was 0.0779 (active), the normalized growth (locus YLR357W, strain rsc2, hits give low values) was 0.18 (active) and the normalized growth (locus YLR370C, strain arc18, hits give low values) was 0.067 (active). For the same compound, the normalized growth (locus YLR371W, strain rom2, hits give low values) was 1.01, the normalized growth (locus YLR384C, strain iki3, hits give low values) was 0.102 (active) and the normalized growth (locus YLR418C, strain cdc73, hits give low values) was 0.804 (active). For the same compound, the normalized growth (locus YML016C, strain PPZ1, hits give low values) was 1, the normalized growth (locus YML032C, strain rad52, hits give low values) was 0.964 and the normalized growth (locus YML120C, strain ndi1, hits give low values) was 0.082 (active). The normalized growth (locus YML124C, strain tub3, hits give low values) was 1.01, the normalized growth (locus YMR058W, strain fet3, hits give low values) was 0.0939 (active) and the normalized growth (locus YMR078C, strain ctf18, hits give low values) was 1.01. For the same compound, the normalized growth (locus YMR125W, strain sto1, hits give low values) was 0.0861 (active), the normalized growth (locus YMR129W, hits give low values) was 0.0771 (active) and the normalized growth (locus YMR205C, strain PFK2, hits give low values) was 0.719 (active). For the same compound, the normalized growth (locus YMR223W, strain ubp8, hits give low values) was 0.958, the normalized growth (locus YMR231W, strain pep5, hits give low values) was 0.0725 (active) and the normalized growth (locus YMR263W, strain SAP30, hits give low values) was 0.955. For the same compound, the normalized growth (locus YMR307W, strain GAS1, hits give low values) was 1.02, the normalized growth (locus YNL067W, strain RPL9B, hits give low values) was 0.993 and the normalized growth (locus YNL071W, strain lat1, hits give low values) was 0.218 (active). The normalized growth (locus YNL153C, strain GIM3, hits give low values) was 0.86 (active) and 0.732 (active), the normalized growth (locus YNL175C, strain NOP13, hits give low values) was 0.967 and the normalized growth (locus YNL183C, strain NPR1, hits give low values) was 0.917. For the same compound, the normalized growth (locus YNL197C, strain WHI3, hits give low values) was 0.98, the normalized growth (locus YNL209W, strain ssb2, hits give low values) was 0.101 (active) and the normalized growth (locus YNL224C, strain SQS1, hits give low values) was 0.984. The normalized growth (locus YNL233W, strain BNI4, hits give low values) was 0.937, the normalized growth (locus YNL248C, strain rpa49, hits give low values) was 0.461 (active) and the normalized growth (locus YNL250W, strain rad50, hits give low values) was 1.02. It also gave a normalized growth (locus YNL271C, strain bni1, hits give low values) of 1.01, a normalized growth (locus YNL298W, strain CLA4, hits give low values) of 1.02 and a normalized growth (locus YNL307C, strain MCK1, hits give low values) of 1.01. The normalized growth (locus YNL322C, strain KRE1 (second series), hits give low values) was 1.07, the normalized growth (locus YNL322C, strain KRE1, hits give low values) was 0.974 and the normalized growth (locus YNR049C, strain mso1, hits give low values) was 0.0933 (active). For the same compound, the normalized growth (locus YNR052C, strain pop2, hits give low values) was 0.94, the normalized growth (locus YOL006C, strain TOP1, hits give low values) was 0.733 and the normalized growth (locus YOL012C, strain htz1) was 0.856. For the same compound, the normalized growth (locus YOL147C, strain pex11, hits give low values) was 1.02, the normalized growth (locus YOR001W, strain rrp6, hits give low values) was 0.143 (active) and the normalized growth (locus YOR061W, strain CKA2, hits give low values) was 0.948. The normalized growth (locus YOR069W, strain VPS5, hits give low values) was 1, the normalized growth (locus YOR070C, strain gyp1, hits give low values) was 0.0696 (active) and the normalized growth (locus YOR080W, strain dia2, hits give low values) was 0.18 (active). The normalized growth (locus YOR083W, strain WHI5 (second series), hits give low values) was 0.935, the normalized growth (locus YOR083W, strain WHI5, hits give low values) was 0.0877 (active) and the normalized growth (locus YOR106W, strain vam3, hits give low values) was 0.0702 (active). The normalized growth (locus YOR136W, strain idh2, hits give low values) was 1.03, the normalized growth (locus YOR144C, strain elg1, hits give low values) was 1.01 and the normalized growth (locus YOR184W, strain ser1, hits give low values) was 1.04. The normalized growth (locus YOR231W, strain MKK1, hits give low values) was 0.986, the normalized growth (locus YOR265W, strain rbl2, hits give low values) was 0.0766 (active) and the normalized growth (locus YOR270C, strain vph1, hits give low values) was 0.331 (active). For the same compound, the normalized growth (locus YOR290C, strain snf2, hits give low values) was 0.122 (active), the normalized growth (locus YOR316C, strain cot1, hits give low values) was 1 and the normalized growth (locus YPL051W, strain arl3, hits give low values) was 0.229 (active). The normalized growth (locus YPL078C, strain atp4, hits give low values) was 0.586 (active), the normalized growth (locus YPL106C, strain sse1, hits give low values) was 0.109 (active) and the normalized growth (locus YPL240C, strain hsp82, hits give low values) was 0.0839 (active). The normalized growth (locus YPL241C, strain CIN2, hits give low values) was 0.988 and 0.985, the normalized growth (locus YPL256C, strain CLN2, hits give low values) was 0.97 and the normalized growth (locus YPR119W, strain clb2, hits give low values) was 1.01. For the same compound, the normalized growth (locus YPR141C, strain kar3, hits give low values) was 1.02, the normalized growth (locus YPR163C, strain tif3, hits give low values) was 0.988 and the normalized growth (locus YPR167C, strain met16, hits give low values) was 1.02. It also gave a normalized growth (strain wtn01, hits give low values) of 0.969.
